From PubChem BioAssay
RmlCD inh mix: RmlC/RmlD inhibition, mixture screen. 0.39% of 110,000 active. inhibition, % at 5.5 µM. RmlC/RmlD coupled enzyme inhibition, 384-well mixture HTS; in the data active = inhibition above about 30%, passing the limit was not always enough; inconclusive = no clear call, values can overlap the other calls
RT RNaseH block: inhibitors of HIV-1 reverse transcriptase RNase H. P04585. RT-RNase H RNA/DNA duplex cleavage, fluorescence. inhibition, % at 10 µM. 1.9% of 65,000 active; in the data active = inhibition above about 50%
Each line names hits and unclear results; the compound was inactive in the other large screens. The entries come from a sample that favours hits as a whole.

CCCCn1c(=O)c(C(=O)Nc2nc3ccccc3[nH]2)c(O)c2ccccc21	none (no result: RmlCD inh mix)
CCn1cc(C(=O)NCc2ccc3c(c2)OCO3)c(=O)c2cc(F)c(N3CCN(C(=O)c4ccco4)CC3)cc21	none (no result: RT RNaseH block)
Cc1ccc(-n2c(C)cc(/C=c3/sc4nc5ccccc5n4c3=O)c2C)cc1	none (no result: RT RNaseH block)
CN(C[C@@H](CC1CCCCC1)N(C[C@H](Cc1ccccc1)N(CCc1ccccc1)N=O)N=O)N=O	none (no result: RT RNaseH block)
COc1ccc(Cc2nn3c(-c4cc(OC)c(OC)c(OC)c4)nnc3s2)cc1	RT RNaseH block 54.4
S=c1[nH]nc(-c2ccco2)n1-c1cccc2ccccc12	RT RNaseH block 54
Cc1c(NC(=O)OCCNC(=O)Nc2ccccc2)sc(=S)n1C	none
COc1ccccc1Cn1c2nc3ccccc3nc2c2c(=O)n(CC(C)C)cnc21	none (no result: RmlCD inh mix)
Cn1c(=O)[nH]c(=O)c2c1nc(SCC(O)CO)n2Cc1ccccc1Cl (stereo unspecified)	none
CC(=O)N=c1sc(S(N)(=O)=O)nn1C	RT RNaseH block 67
Cc1cc(C(=O)NCCCn2ccnc2)cs1	none
CCOC(=O)c1sc(Nc2ccccc2)nc1C	none (no result: RT RNaseH block)
CCOC(=O)N1CCC(NC(=O)c2ccc3c(c2)N(C)CCS3)CC1	RmlCD inh mix 61
N#CC1=C2SCN(Cc3ccco3)CN2C(=O)CC1c1ccccc1F (stereo unspecified)	none (no result: RT RNaseH block)
COc1ccc(-c2nc3n(n2)C(c2ccccc2Cl)C(C(N)=O)=C(C)N3)cc1 (stereo unspecified)	none
CCC(=O)N1CCC2(CC1)Oc1ccc(Cl)cc1C(=O)C21CC(c2ccc(Cl)cc2)=NO1 (stereo unspecified)	none (no result: RT RNaseH block)
O=C(Nc1ccc2oc(-c3cccc4ccccc34)nc2c1)c1ncn[nH]1	none (no result: RT RNaseH block)
CCOc1cc(-c2c(C#N)c(N)nc3c2CCCC3C)ccc1O (stereo unspecified)	none
Cc1ccc(-n2c(SCC(=O)NCc3ccco3)nc3sc(C)c(C)c3c2=O)cc1	RT RNaseH block 55
O=C(Nc1ccc2c(c1)nc1n2CCN(Cc2ccccc2)C1)NC1CCCCC1	none (no result: RT RNaseH block)
CC(NC(=O)C1CCCN(C(=O)N(C)C)C1)c1ccccc1 (stereo unspecified)	none (no result: RT RNaseH block)
COc1cc(-c2nnc3sc(Cc4ccccc4)nn23)cc(OC)c1OC	none
CCNC(=O)c1cc2c(=O)n3cccc(C)c3nc2n(Cc2ccc(C)cc2)c1=N	RmlCD inh mix 84
COc1ccc(N2CCN(C(=O)CCNS(=O)(=O)c3ccc(Br)s3)CC2)cc1	none
COCCOC(=O)c1c(C)nc(SCC(=O)Nc2ccc(OC)cc2)c(C#N)c1-c1ccco1	none
COCCNc1cc(C)c(C#N)c2nc3ccccc3n12	RmlCD inh mix 36
CCOC(=O)c1c(N)sc(C(=O)N(C)C)c1C	none
O=C(COc1ccc(Cl)cc1)Nc1ccccc1C(=O)NCc1ccco1	none
Cc1ccc2cc3cc(C(=O)NCc4ccco4)oc3nc2c1	RT RNaseH block 51
CC(C)NC(=O)C(OC(=O)c1ccccc1)C(OC(=O)c1ccccc1)C(=O)O (stereo unspecified)	none (no result: RT RNaseH block)
O=C(CCn1cnc2ccccc2c1=O)Nc1ccc(S(=O)(=O)N2CCCC2)cc1	none
CCC1Oc2ccc(C)cc2N(CC(=O)N(Cc2cccnc2)Cc2ccc(C)o2)C1=O (stereo unspecified)	RT RNaseH block 50
COc1ccc(C2CC(=O)C(C=NCCN3CCOCC3)=C(O)C2)cc1 (stereo unspecified)	RT RNaseH block 54.0
CCOc1ccc(C(=O)NCc2ccccn2)cc1	none
CCOc1ccccc1N1Cc2cc(C)c(C)cc2C1	RT RNaseH block 53
COCCCn1c(N)c(C(=O)OC(C)COC)c2nc3ccccc3nc21 (stereo unspecified)	RmlCD inh mix 46
Cc1cc(=O)[nH]c2c1c(C)nn2C1CCOC(C)(C)C1 (stereo unspecified)	none (no result: RT RNaseH block)
CCOC(=O)N1CCC(NC(=O)CSc2cc(=O)n(C)c3ccc(Cl)cc23)CC1	none (no result: RmlCD inh mix)
Cc1ccc(C)c(S(=O)(=O)Nc2ccc3sc(C)nc3c2)c1	none (no result: RT RNaseH block)
CCOC(=O)NC1(Nc2ccc(Cl)cn2)Oc2ccccc2O1	RT RNaseH block 57.3
O=C(NCc1ccco1)C1(c2ccc(Br)cc2)CCCC1	none (no result: RT RNaseH block)
O=C1C=C(c2ccc3c(c2)OCO3)CCC1	none (no result: RT RNaseH block)
CC(=O)Nc1nnc(S(N)(=O)=O)s1	none
Cc1ccc(S(=O)(=O)Nc2ccc3oc(=O)sc3c2)c(C)c1	RT RNaseH block 60
CCOC(=O)Cn1c(=O)oc2cc(S(=O)(=O)Nc3ccc(N(CC)CC)cc3C)ccc21	RT RNaseH block 50
Cc1ccc(C(C)C)c(OCCNc2nc3c(c(=O)n(C)c(=O)n3C)n2C)c1	none (no result: RmlCD inh mix)
Cc1oncc1C(=O)Nc1ccc(C(F)(F)F)cc1	none
O=C(Nc1ccc2c(c1)oc1ccccc12)c1ccc2c(c1)OCO2	none
O=c1cc(CN2CCN(c3ccccc3)CC2)c2c(ccc3ccccc32)o1	none
Cc1sc2nc(SCC(=O)NCc3ccco3)n(-c3ccccc3)c(=O)c2c1C	none
COc1ccc(Oc2nc(SC)nc3ccccc23)cc1	none (no result: RT RNaseH block)
COc1ccc(-n2nnnc2Sc2ccc(S(=O)(=O)N3CCOCC3)cn2)cc1	RT RNaseH block 86
COc1cccc(NC(=O)CSc2nc3c(c(-c4ccco4)c2C#N)CCCC3)c1	RT RNaseH block 58
CCCc1nnc(NC(=O)c2c(O)c3cccc4c3n(c2=O)CCC4)s1	RT RNaseH block 72
COc1ccc(OC)c(CN2CCCC(CO)C2)c1 (stereo unspecified)	none (no result: RT RNaseH block)
Cn1ncc(C#N)c1/N=C/N1CCCC1	none (no result: RT RNaseH block)
Nc1nnc(CCC2CCCCC2)s1	none
COc1ccccc1C1/C(=C(\O)c2c(C)nc3c(C)cccn23)C(=O)C(=O)N1CCCN(C)C (stereo unspecified)	none (no result: RmlCD inh mix)
COC(=O)c1ccc(CSc2nnnn2-c2ccc(C)cc2C)o1	none
COc1ccc(NC(=O)CSc2nc(-c3ccncc3)nn2CC(=O)N2CCCC2)cc1	none
CCCCn1c(SCC(=O)Nc2cccc(OC)c2)nc2ccc(N3CCOCC3)cc2c1=O	RT RNaseH block 50.6
O=C(c1ccc2nc(-c3ccco3)c(-c3ccco3)nc2c1)N1CCN(c2ccccc2)CC1	RT RNaseH block 76
Cc1cc(NC(=O)CSc2ncnc3sc4c(c23)CCC(C)C4)no1 (stereo unspecified)	RT RNaseH block 84.1 (no result: RmlCD inh mix)
CCOC(=O)CC1C(=O)NC2CCCCC2N1C(=O)Nc1ccc(Cl)cc1 (stereo unspecified)	none
O=C(CCCCCn1c(=S)[nH]c2cc3c(cc2c1=O)OCO3)N1CCN(C(=O)c2ccco2)CC1	none
CCN1N=C(c2cc(Cl)sc2Cl)CSC1=O	none (no result: RT RNaseH block)
C=CCN1c2ccccc2[C@]23C[C@@H](C(=O)OC)N(C(=O)NCCC)C2=NC(C(=O)OC)=C(C(=O)OC)[C@H]13	none (no result: RT RNaseH block)
Cc1cc(C)n2nc(C(=O)NCc3ccccc3)cc2n1	RT RNaseH block 88
CCCCOCCCn1c(N)c(C(=O)OC(C)COC)c2nc3ccccc3nc21 (stereo unspecified)	none
c1cc(-c2nc3cc(Oc4ccc5oc(-c6ccncc6)nc5c4)ccc3o2)ccn1	none (no result: RmlCD inh mix)
CCC1Oc2ccc(C)cc2N(CC(=O)N(Cc2ccc(C)o2)C2CC(C)(C)NC(C)(C)C2)C1=O (stereo unspecified)	none (no result: RT RNaseH block)
CCOc1cc(-c2cc(-c3ccc(C)cc3)nc(N)c2C#N)ccc1O	RmlCD inh mix 30 (no result: RT RNaseH block)
CCOC(=O)c1c(NC(=O)OC)sc(C(=O)N(C)C)c1C	RT RNaseH block 51.7
CCOC(=O)c1c(C)n(C)c2c(C)cc(O)c(OC(=O)CC)c12	RT RNaseH block 56
Cc1ccc2nc3c(cc(C(=O)NCC4CCCO4)n3C)c(=O)n2c1 (stereo unspecified)	RmlCD inh mix 102.9
Cc1nc(Nc2ncc3c(n2)CCCC3=O)nc2ccccc12	none (no result: RmlCD inh mix)
Cn1cc(Br)c(C(=O)NC2CCCCC2)n1	none
